# From PubChem BioAssay (NCATS)
# Records with an inconclusive call do not appear. A call without a number means that no potency is given here. Unmarked numbers belong to inactive results. Active and inactive are the calls of the source. Calls follow the shape of the dose curve; as a rule, active = well fitted curve in the direction sought with a large enough effect; inconclusive = small, poorly fitted or top-dose-only effect, or another doubt; inactive = no such curve, though single readings can be large; an effect the other way counts as inactive or inconclusive.
# Tests used:
# [1] = system: C33A; experiment: Primary qHTS to identify gynecologic anti-cancer compounds using libraries of approved drugs and bioactive compounds (AID 1345084); settings: Gynecologic cancer cell panel viability, ATPlite luminescence, 48 h; series mostly up to 57.5 µM; also: nearly all actives have a fitted effect of over 55% in size
# Summary of the method: (§1)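 Cells, 1,000 per well, were allowed to settle for 16 h at 37 C before compound addition. Five concentrations were tested for 48 h, and viability was read by ATPlite luminescence after 15 min at room temperature.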
# [2] = system: CAOV3; experiment: as above; settings: Gynecologic cancer cell panel viability, ATPlite luminescence, 48 h; series mostly up to 57.5 µM
# Summary of the method: as §1
# [3] = system: CASKI; experiment: as above; settings: Gynecologic cancer cell panel viability, ATPlite luminescence, 48 h; series mostly up to 57.5 µM
# Summary of the method: as §1
# [4] = system: Es-2; experiment: as above; settings: Gynecologic cancer cell panel viability, ATPlite luminescence, 48 h; series mostly up to 57.5 µM
# Summary of the method: as §1
# [5] = system: HeLa; experiment: as above; settings: Gynecologic cancer cell panel viability, ATPlite luminescence, 48 h; series mostly up to 57.5 µM
# Summary of the method: as §1
# [6] = system: Hek293T; experiment: as above; settings: Gynecologic cancer cell panel viability, ATPlite luminescence, 48 h, control line for the selectivity index; series mostly up to 57.5 µM
# Summary of the method: as §1
# [7] = system: JEG-3; experiment: as above; settings: Gynecologic cancer cell panel viability, ATPlite luminescence, 48 h; series mostly up to 57.5 µM
# Summary of the method: as §1
# [8] = system: OV90; experiment: as above; settings: Gynecologic cancer cell panel viability, ATPlite luminescence, 48 h; series mostly up to 57.5 µM
# Summary of the method: as §1
# [9] = system: PA-1; experiment: as above; settings: Gynecologic cancer cell panel viability, ATPlite luminescence, 48 h; series mostly up to 57.5 µM
# Summary of the method: as §1
# [10] = system: SKOV3; experiment: as above; settings: Gynecologic cancer cell panel viability, ATPlite luminescence, 48 h; series mostly up to 57.5 µM
# Summary of the method: as §1
# [11] = system: Tov-21-G; experiment: as above; settings: Gynecologic cancer cell panel viability, ATPlite luminescence, 48 h; series mostly up to 57.5 µM
# Summary of the method: as §1
# [12] = system: Tov112D; experiment: as above; settings: Gynecologic cancer cell panel viability, ATPlite luminescence, 48 h; series mostly up to 57.5 µM
# Summary of the method: as §1
# [13] = Drug repurposing screens with cells derived from glioblastoma tumor samples (AID 1345199); settings: GBM patient neurospheres viability, ATP luminescence, 48 h; also: nearly all actives have a fitted effect of over 40% in size
# Summary of the method: (§2)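 Four patient lines of CD133+ GBM neurospheres were screened at several concentrations; hits were retested in those lines plus three slower-growing GBM lines, using 48-hour treatment and ATP-based viability.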
# [14] = system: astro; experiment: as above; settings: viability, ATP luminescence, 48 h; series mostly up to 45.9 µM
# Summary of the method: as §2
# [15] = at 45.9 µM (top of the series), tumour line B
# [16] = at 45.9 µM (top of the series), tumour line D
# [17] = at 46 µM (top of the series), tumour line A
# Potency is read from the fitted curve at half-maximal effect.
SMILES,Potency [1],outcome [2],outcome [3],Potency [4],Potency [5],outcome [6],outcome [7],Potency [8],Potency [9],outcome [10],Potency [11],Potency [12],"activity, negative = cell killing [13, 15] [%]","activity, negative = cell killing [13, 16] [%]","activity, negative = cell killing [13, 17] [%]",Potency [14],Potency ([13]; tumour line A),"activity, negative = cell killing ([13]; at 91.6 µM (top of the series), tumour line A) [%]","activity, negative = cell killing ([13]; at 91.6 µM (top of the series), tumour line B) [%]","activity, negative = cell killing ([13]; at 91.6 µM (top of the series), tumour line D) [%]"
Cc1ncsc1CCCl,inactive,inactive,inactive,inactive,inactive,inactive,inactive,inactive,inactive,inactive,inactive,inactive,-10.2,-8.99,4.91,inactive,,,,
C=CCN1C[C@H](C)N([C@H](c2ccc(C(=O)N(CC)CC)cc2)c2cccc(OC)c2)C[C@H]1C,inactive,inactive,inactive,inactive,inactive,inactive,inactive,inactive,inactive,inactive,inactive,inactive,-27.6,,,,7.08 µM (active),,,
c1ccc2c(c1)sc1ccccc12,inactive,inactive,inactive,inactive,inactive,inactive,inactive,inactive,inactive,inactive,inactive,inactive,-12.7,-8,-9.49,inactive,,,,
CCC1(c2ccccc2)C(=O)N(COC)C(=O)N(COC)C1=O,inactive,inactive,inactive,inactive,inactive,inactive,inactive,inactive,inactive,inactive,inactive,inactive,-7.62,2.45,-19.3,,,,,
C[C@]12CC[C@H]3[C@@H](CCC4=CC(=O)CC[C@@H]43)[C@@H]1CC[C@@H]2OC(=O)CCC1CCCCC1,inactive,inactive,inactive,inactive,11.2 µM (active),inactive,inactive,inactive,inactive,inactive,inactive,inactive,,,,,,,,
O=c1[nH]c2ccccc2n1C1CCNCC1,inactive,inactive,inactive,inactive,inactive,inactive,inactive,inactive,inactive,inactive,inactive,inactive,,,,,,,,
CN(C)CCc1c[nH]c2cccc(OP(=O)(O)O)c12,inactive,inactive,inactive,inactive,inactive,inactive,inactive,inactive,inactive,inactive,inactive,inactive,,,,inactive,,-30.1,-11.6,-12.3
C#CC(O)(C=CCl)CC (stereo not drawn),inactive,inactive,inactive,inactive,inactive,inactive,inactive,inactive,inactive,inactive,inactive,inactive,,,,,,,,
